Compounds with a hit are over-represented: about 4.1% of the library has one in this group of screens.
PfM18AAP inh: blocks P. falciparum M18 aspartyl aminopeptidase; recombinant PfM18AAP, H-Glu-NHMec fluorogenic cleavage; inhibition, % at 7.35 µM; 290,000 compounds, 1.2% hits;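 active = inhibition above the campaign mean inhibition over all tested compounds plus 3 SD, cut at about 28% in these data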
CaV13 ICDI inh: Disruptors of the CACNA1D IQ motif to Ca2+-dependent inactivation inhibitor domain association, primary screening, Förster resonance energy transfer in intact living …; HEK cells, CFP/YFP FRET ICDI-IQ, plate reader, 10 min; percent FRET-ratio fall versus neutral wells; inhibition, % at 12.3 µM; 340,000 compounds, 0.098% hits;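 active = mean replicate inhibition of at least 30% and at least 1% of replicates passing that level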
PolyA inhibitor: blocks polyadenylation in yeast reporter cells | AID 1875 | S. cerevisiae SKY197-pL101 polyadenylation reporter, beta-gal luminescence; efflux-impaired pdr1/pdr3 knockout yeast; score 100 = 6 SD above DMSO | 300,000 compounds, 0.02% hits | activity score, % at 12 µM;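 active = lowest replicate activity score at least 50, where 100 means six control SD above control mean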;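 note: yeast exposed to compound for 9 h at 30 °C; higher score means more reporter readthrough which indicates perturbed polyadenylation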
ALR H2O2 inh: blocks human ALR sulfhydryl oxidase activity | P55789 | purified ALR, DTT oxidation, H2O2 HRP-luminol luminescence | inhibition, % (test concentration not listed) | 290,000 compounds, 3.8% hits;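 active = mean replicate inhibition above about 79%, with every replicate also reaching it, limit read from the data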
IDE cell inh: inhibitors of human insulin-degrading enzyme in cells; P14735; HEK cells, FAbetaB cleavage, fluorescence polarization; inhibition, % at 5.59 µM; 320,000 compounds, 0.41% hits;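 active = percent inhibition above the average of all tested compounds plus 3 SD, set per screening campaign, cut at about 16% in these data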;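 note: IDE supplied by intact live HEK cells; FP after avidin binding of uncleaved biotin substrate so inhibition keeps polarization high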
IDE cell activ: IDE (human) activation, cell-based. P14735. 340,000 compounds, 0.073% hits. HEK cells, FAbeta-B cleavage, fluorescence polarization; 0% vehicle, 100% cell-free pure enzyme wells. AID 493087. activation, % at 5.96 µM;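 active = activation above the mean of all tested compounds plus 3 SD, set per screening campaign, cut at about 17% in these data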
IDE inh confirm: confirmation of human insulin-degrading enzyme inhibitors in cells. 1,200 compounds, 51% hits. shares compounds with IDE cell inh. inhibition, % at 5.59 µM. AID 435028. HEK cells, FAbetaB cleavage, fluorescence polarization;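 active = mean inhibition across triplicate wells above the cutoff set by the earlier primary insulin-degrading enzyme screen, cut at about 16% in these data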
HEK293 tox: kills HEK cells in IDE inhibitor counter-screen | AID 449730 | 1,200 compounds, 28% hits | shares compounds with IDE cell inh | inhibition, % at 5.59 µM | HEK293 cytotoxicity, ATP luminescence; in the data active = inhibition above about 22%
A number is an active result; - = inactive; ? = inconclusive; . = no result shown.

SMILES | PfM18AAP inh | CaV13 ICDI inh | PolyA inhibitor | ALR H2O2 inh | IDE cell inh | IDE cell activ | IDE inh confirm | HEK293 tox
CCc1ccc(NS(=O)(=O)c2c(C)noc2C)cc1 | - | - | - | - | - | - | . | .
COc1cc(/C=C2/SC(=S)N(CC3CCCO3)C2=O)ccc1O (stereo not drawn) | - | - | - | . | 107.6 | - | 175.1 | -
Cc1nnsc1C(=O)N/N=C/c1ccc2ccccc2c1O | - | - | - | - | 90 | - | 114 | 113
Cc1cc([N+](=O)[O-])cc(C)c1OCC(=O)N/N=C/c1ccc(OC(=O)c2ccccc2Br)cc1 | - | - | - | - | - | - | . | .
CNS(=O)(=O)c1ccc(CNC[C@H]2O[C@@H](n3cc(C)c(=O)[nH]c3=O)C[C@@H]2O)cc1 | . | - | . | . | . | . | . | .
COc1ccc(Cl)cc1NS(=O)(=O)N1CCOCC1 | - | - | - | - | - | - | . | .
Brc1ccc2[nH]c3c(NCc4ccccn4)ncnc3c2c1 | - | - | - | - | 64 | . | 38 | 22
CC1=CC(C)(C)Nc2ccc(OC(=O)CCN3C(=O)c4ccccc4C3=O)cc21 | - | - | - | - | 17.0 | - | 38.2 | 126.7
COC1=CC(=Cc2c(N)n3nc(CC(=O)N4CCOCC4)sc3nc2=O)C=C(OC)C1=O | - | - | - | - | 121 | - | 26 | -
O=C(CNC(=O)c1ccco1)OCc1cccc(Cl)c1 | - | - | - | - | - | - | . | .
COc1ccc(S(=O)(=O)N/N=C(/C)c2cccc(NC(=O)c3ccccc3Cl)c2)cc1 | - | - | - | . | - | - | . | .
CCCC[n+]1c(C)sc2cc(OC)ccc21 | - | - | - | . | 18 | - | - | -
Cc1c(NC(C)c2ccccc2O)c(=O)n(-c2ccccc2)n1C (stereo not drawn) | - | - | - | - | - | - | . | .
COc1cccc(CNC(=S)Nc2ccc3c(c2)c(=O)n(C)n3Cc2ccccc2)c1 | . | - | . | . | . | . | . | .
O=C1COc2ccc(C(=O)COc3ccc([N+](=O)[O-])cc3)cc2N1 | - | - | - | - | - | - | . | .
Cc1ccc(N2CCN(C3=NC(=O)/C(=C\c4cn[nH]c4-c4ccccc4)S3)CC2)cc1 | - | - | - | - | 31 | - | - | 26
O=C(Cc1ccccc1)Nn1c(O)c(/C=C2\C=Nc3ccccc32)sc1=S | - | - | - | - | 62 | - | 43 | -
Cc1nnc(SCC(=O)Nc2sccc2C(N)=O)s1 | . | - | . | - | - | - | . | .
Cc1cccc(OCC(=O)NCC(=O)N/N=C/c2cc(Br)ccc2OCc2ccccc2)c1 | - | - | - | - | 32.2 | - | - | -
C(=Nc1ccccc1)c1ccc[nH]1 | . | - | . | . | . | - | . | .
CCN(CC)c1ccc(C=Nc2ccccc2)c(O)c1 | - | - | - | - | - | - | . | .
CC1Cc2ccccc2N1C(=O)CSc1nn2c(=O)c(C(C)(C)C)nnc2s1 (stereo not drawn) | - | - | - | . | - | - | . | .
Nc1ccc(-c2c3ccc(=O)cc-3oc3cc(O)ccc23)c(C(=O)O)c1 | . | . | . | - | 49 | - | 28 | -
O=S(=O)(Nc1ccc(N2CCCCC2)cc1)c1ccccc1 | - | - | - | - | - | - | . | .
CC(/C=C/c1ccccc1)=N\Nc1nc2c(c(=O)[nH]c(=O)n2C)n1CCO | - | . | - | - | - | . | . | .
Cc1csc2ncnc(NNC(=O)c3ccc(Cl)cc3)c12 | - | - | - | ? | 17.3 | - | - | 33.7
O=C(N/N=C\c1c(O)ccc2ccccc12)c1ccc(Cn2cccn2)o1 | - | - | - | - | 41.9 | - | 62.9 | 67.7
O=C(NCc1ccco1)c1cccc2c1C(=O)c1ccc(N3CCC(Cc4ccccc4)CC3)cc1S2(=O)=O | . | . | . | - | 46 | - | 45 | 43

From PubChem BioAssay
